# Publication PMC7862700, “An all-to-all approach to the identification of sequence-specific readers for epigenetic DNA modifications on cytosine”
# Columns and labels:
# Test in all cases: DAPPL (digital affinity profiling via proximity ligation, sequencing); 10 mM Tris-HCl pH 7.5, 50 mM NaCl, 1 mM DTT, 4% glycerol, room temperature, 30 min; GST-TFs on glutathione beads, 16-mer random dsDNA library, 0.1% formaldehyde crosslink after washing; high values mean tight binding
# FLI1 = molecular target: T1, FLI1 (Homo sapiens, UniProt Q01543 1-452); conditions: protein: recombinant; tags: N-terminal GST; dsDNA, one strand shown
# T1 sequence: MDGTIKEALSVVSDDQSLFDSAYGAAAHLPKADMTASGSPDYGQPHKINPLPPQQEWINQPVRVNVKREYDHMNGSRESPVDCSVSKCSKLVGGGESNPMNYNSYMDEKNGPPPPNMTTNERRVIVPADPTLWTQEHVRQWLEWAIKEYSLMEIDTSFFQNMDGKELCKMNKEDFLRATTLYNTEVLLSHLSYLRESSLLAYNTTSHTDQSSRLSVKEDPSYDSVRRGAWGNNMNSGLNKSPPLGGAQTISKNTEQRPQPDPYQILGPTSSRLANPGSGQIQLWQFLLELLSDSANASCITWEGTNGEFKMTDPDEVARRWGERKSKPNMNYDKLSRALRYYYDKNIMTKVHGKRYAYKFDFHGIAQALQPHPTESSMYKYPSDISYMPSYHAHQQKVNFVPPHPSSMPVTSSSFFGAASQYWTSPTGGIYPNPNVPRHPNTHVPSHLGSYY
# Method in brief: (§1)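 Binding signal is defined as a hexamer's read frequency for one factor over its frequency for the tag-only sample. To obtain reads, GST-fused human transcription factors were expressed in yeast, captured on glutathione beads, barcoded with DNA and pooled with that sample. Pools met 200 nmole of a 16-mer random double-stranded DNA library in Tris/NaCl/DTT/glycerol buffer for 30 min at room temperature before washing, 0.1% formaldehyde crosslinking, proximity ligation (BsaI/T4 ligase, 1 h, 37 °C), PCR and Illumina NextSeq500 sequencing.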
# ELK1 = molecular target: T2, ELK1 (Homo sapiens, UniProt P19419 1-428); conditions: protein: recombinant; tags: N-terminal GST; dsDNA, one strand shown
# T2 sequence: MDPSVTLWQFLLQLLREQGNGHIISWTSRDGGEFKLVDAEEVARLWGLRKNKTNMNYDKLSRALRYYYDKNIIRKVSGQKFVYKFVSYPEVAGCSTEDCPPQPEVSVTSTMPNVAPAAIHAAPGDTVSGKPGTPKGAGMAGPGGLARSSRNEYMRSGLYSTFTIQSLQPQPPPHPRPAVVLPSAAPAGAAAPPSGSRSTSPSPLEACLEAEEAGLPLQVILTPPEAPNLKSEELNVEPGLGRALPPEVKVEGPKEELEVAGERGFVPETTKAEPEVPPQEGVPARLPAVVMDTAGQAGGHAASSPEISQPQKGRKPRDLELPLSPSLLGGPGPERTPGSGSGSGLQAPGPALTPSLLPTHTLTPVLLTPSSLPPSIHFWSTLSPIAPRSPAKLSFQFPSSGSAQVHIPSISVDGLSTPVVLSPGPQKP
# Method in brief: as §1
# GABPA = molecular target: T3, GABPA (Homo sapiens, UniProt Q06546 1-454); conditions: protein: recombinant; tags: N-terminal GST; dsDNA, one strand shown
# T3 sequence: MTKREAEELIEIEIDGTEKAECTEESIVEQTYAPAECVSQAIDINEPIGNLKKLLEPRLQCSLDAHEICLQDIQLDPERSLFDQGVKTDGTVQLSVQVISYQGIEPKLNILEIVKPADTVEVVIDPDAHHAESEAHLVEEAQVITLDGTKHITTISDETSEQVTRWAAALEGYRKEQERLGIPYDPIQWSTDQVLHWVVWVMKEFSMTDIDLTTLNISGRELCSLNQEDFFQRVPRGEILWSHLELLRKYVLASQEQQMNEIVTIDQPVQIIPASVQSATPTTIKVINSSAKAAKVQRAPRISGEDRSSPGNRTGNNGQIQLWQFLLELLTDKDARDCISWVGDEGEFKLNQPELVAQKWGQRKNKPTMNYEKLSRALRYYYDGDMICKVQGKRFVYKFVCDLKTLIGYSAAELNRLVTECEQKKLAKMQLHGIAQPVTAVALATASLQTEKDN
# Method in brief: as §1
# ERG = molecular target: T4, ERG (Homo sapiens, UniProt P11308 1-479); conditions: protein: recombinant; tags: N-terminal GST; dsDNA, one strand shown
# T4 sequence: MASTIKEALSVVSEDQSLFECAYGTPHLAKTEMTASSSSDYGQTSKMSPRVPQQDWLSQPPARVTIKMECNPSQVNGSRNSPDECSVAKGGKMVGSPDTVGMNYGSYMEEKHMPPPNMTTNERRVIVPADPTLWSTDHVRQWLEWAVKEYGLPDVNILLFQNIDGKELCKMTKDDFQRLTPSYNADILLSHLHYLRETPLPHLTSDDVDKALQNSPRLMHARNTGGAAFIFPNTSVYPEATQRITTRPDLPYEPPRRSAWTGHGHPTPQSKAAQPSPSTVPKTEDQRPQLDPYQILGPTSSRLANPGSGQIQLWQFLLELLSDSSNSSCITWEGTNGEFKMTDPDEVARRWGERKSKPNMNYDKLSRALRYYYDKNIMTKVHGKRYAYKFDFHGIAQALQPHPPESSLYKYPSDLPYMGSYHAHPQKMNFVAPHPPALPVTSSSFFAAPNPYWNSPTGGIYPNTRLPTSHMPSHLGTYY
# Method in brief: as §1
# ELF1 = ELF1 (Homo sapiens, UniProt P32519 1-619); conditions: protein: recombinant; tags: N-terminal GST; dsDNA, one strand shown
# Method in brief: as §1
# EHF = molecular target: T5, EHF (Homo sapiens, UniProt Q9NZC4 1-300); conditions: protein: recombinant; tags: N-terminal GST; dsDNA, one strand shown
# T5 sequence: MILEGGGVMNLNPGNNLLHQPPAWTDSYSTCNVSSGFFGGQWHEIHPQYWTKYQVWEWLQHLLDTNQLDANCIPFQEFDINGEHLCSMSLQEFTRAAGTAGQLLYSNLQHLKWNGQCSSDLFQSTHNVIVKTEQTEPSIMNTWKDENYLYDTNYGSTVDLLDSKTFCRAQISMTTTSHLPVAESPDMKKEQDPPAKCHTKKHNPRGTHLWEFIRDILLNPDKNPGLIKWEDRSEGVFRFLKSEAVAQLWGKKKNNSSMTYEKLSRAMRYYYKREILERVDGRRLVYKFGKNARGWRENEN
# Method in brief: as §1
# SPI1 = SPI1 (Homo sapiens, UniProt P17947 1-270); conditions: protein: recombinant; tags: N-terminal GST; dsDNA, one strand shown
# Method in brief: as §1
# SPIB = SPIB (Homo sapiens, UniProt Q01892 1-262); conditions: protein: recombinant; tags: N-terminal GST; dsDNA, one strand shown
# Method in brief: as §1
# ELK3 = molecular target: T6, ELK3 (Homo sapiens, UniProt P41970 1-407); conditions: protein: recombinant; tags: N-terminal GST; dsDNA, one strand shown
# T6 sequence: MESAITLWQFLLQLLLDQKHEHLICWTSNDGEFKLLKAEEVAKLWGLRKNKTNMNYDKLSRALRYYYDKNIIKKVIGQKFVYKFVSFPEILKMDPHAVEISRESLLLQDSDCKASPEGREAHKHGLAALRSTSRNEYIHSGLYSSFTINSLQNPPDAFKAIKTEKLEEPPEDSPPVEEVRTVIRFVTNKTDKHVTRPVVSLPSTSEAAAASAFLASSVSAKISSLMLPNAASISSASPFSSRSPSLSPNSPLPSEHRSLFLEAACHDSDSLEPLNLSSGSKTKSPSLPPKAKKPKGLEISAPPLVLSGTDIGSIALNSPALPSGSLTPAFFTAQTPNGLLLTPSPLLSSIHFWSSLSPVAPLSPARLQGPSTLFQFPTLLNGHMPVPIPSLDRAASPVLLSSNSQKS
# Method in brief: as §1
# FEV = molecular target: T7, FEV (Homo sapiens, UniProt Q99581 1-238); conditions: protein: recombinant; tags: N-terminal GST; dsDNA, one strand shown
# T7 sequence: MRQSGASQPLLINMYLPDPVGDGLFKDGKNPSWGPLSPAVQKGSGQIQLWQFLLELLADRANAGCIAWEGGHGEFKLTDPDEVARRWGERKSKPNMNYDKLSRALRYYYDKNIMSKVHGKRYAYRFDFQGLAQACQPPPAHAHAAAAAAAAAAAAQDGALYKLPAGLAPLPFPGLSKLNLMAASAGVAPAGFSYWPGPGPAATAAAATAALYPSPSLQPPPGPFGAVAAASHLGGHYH
# Method in brief: as §1
# ETV5 = ETV5 (Homo sapiens, UniProt P41161 1-510); conditions: protein: recombinant; tags: N-terminal GST; dsDNA, one strand shown
# Method in brief: as §1
# HSF1 = HSF1 (Homo sapiens, UniProt Q00613 1-529); conditions: protein: recombinant; tags: N-terminal GST; chain copies: 3; dsDNA, one strand shown
# Method in brief: as §1
# SPIC = molecular target: T8, SPIC (Homo sapiens, UniProt Q8N5J4 1-248); conditions: protein: recombinant; tags: N-terminal GST; dsDNA, one strand shown
# T8 sequence: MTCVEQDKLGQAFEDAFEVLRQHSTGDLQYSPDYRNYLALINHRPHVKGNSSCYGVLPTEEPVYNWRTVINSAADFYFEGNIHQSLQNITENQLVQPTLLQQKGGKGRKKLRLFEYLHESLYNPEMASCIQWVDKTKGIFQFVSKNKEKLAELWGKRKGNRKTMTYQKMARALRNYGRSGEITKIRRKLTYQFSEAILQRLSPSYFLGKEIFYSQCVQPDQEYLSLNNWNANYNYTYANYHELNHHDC
# Method in brief: as §1
# ELF4 = ELF4 (Homo sapiens, UniProt Q99607 1-663); conditions: protein: recombinant; tags: N-terminal GST; dsDNA, one strand shown
# Method in brief: as §1
# ELK4 = molecular target: T9, ELK4 (Homo sapiens, UniProt P28324-2 1-405); conditions: protein: recombinant; tags: N-terminal GST; dsDNA, one strand shown
# T9 sequence: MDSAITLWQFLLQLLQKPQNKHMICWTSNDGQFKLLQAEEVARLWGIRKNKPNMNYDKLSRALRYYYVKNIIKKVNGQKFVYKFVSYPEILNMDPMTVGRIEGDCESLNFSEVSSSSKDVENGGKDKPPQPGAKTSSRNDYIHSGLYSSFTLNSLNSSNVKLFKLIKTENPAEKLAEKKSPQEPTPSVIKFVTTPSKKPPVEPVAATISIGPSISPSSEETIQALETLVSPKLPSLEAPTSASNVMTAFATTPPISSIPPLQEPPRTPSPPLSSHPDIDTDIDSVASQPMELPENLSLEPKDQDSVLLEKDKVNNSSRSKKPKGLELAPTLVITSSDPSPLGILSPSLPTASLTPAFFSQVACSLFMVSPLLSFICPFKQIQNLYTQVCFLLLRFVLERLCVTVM
# Method in brief: as §1
# ETV2 = molecular target: T10, ETV2 (Homo sapiens, UniProt O00321 1-342); conditions: protein: recombinant; tags: N-terminal GST; dsDNA, one strand shown
# T10 sequence: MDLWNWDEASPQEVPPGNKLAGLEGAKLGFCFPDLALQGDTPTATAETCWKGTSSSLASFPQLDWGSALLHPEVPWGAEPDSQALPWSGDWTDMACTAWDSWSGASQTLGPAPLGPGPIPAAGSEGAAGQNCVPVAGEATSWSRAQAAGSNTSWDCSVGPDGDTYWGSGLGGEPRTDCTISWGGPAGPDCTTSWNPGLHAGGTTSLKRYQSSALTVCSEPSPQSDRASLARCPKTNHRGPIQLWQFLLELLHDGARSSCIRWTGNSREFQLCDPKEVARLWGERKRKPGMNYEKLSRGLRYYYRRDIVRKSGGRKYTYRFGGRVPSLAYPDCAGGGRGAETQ
# Method in brief: as §1
# ELF3 = molecular target: T11, ELF3 (Homo sapiens, UniProt P78545 1-371); conditions: protein: recombinant; tags: N-terminal GST; dsDNA, one strand shown
# T11 sequence: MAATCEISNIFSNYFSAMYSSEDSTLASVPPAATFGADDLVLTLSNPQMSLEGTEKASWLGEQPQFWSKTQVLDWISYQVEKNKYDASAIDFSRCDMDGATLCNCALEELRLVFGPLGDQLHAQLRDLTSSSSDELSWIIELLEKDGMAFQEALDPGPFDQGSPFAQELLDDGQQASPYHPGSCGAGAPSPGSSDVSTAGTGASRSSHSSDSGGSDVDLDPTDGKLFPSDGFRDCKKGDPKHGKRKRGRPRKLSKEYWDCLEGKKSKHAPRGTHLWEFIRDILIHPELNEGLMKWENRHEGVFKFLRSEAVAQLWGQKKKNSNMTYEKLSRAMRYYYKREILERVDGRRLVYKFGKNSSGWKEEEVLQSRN
# Method in brief: as §1
# CRX = CRX (Homo sapiens, UniProt O43186 1-299); conditions: protein: recombinant; tags: N-terminal GST; dsDNA, one strand shown
# Method in brief: as §1
# ETV1 = ETV1 (Homo sapiens, UniProt P50549 1-477); conditions: protein: recombinant; tags: N-terminal GST; dsDNA, one strand shown
# Method in brief: as §1
# Sequence of CRX (O43186 whole entry): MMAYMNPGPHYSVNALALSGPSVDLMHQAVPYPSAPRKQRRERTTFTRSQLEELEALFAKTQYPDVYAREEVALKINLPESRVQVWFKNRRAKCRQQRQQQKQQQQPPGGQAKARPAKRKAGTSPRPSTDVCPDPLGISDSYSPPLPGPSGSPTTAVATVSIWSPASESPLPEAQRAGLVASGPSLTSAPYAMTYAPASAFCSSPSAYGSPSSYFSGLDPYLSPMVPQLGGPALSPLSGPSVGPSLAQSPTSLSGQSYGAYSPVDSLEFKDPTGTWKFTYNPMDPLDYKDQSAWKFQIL
# Sequence of ELF1 (P32519 whole entry): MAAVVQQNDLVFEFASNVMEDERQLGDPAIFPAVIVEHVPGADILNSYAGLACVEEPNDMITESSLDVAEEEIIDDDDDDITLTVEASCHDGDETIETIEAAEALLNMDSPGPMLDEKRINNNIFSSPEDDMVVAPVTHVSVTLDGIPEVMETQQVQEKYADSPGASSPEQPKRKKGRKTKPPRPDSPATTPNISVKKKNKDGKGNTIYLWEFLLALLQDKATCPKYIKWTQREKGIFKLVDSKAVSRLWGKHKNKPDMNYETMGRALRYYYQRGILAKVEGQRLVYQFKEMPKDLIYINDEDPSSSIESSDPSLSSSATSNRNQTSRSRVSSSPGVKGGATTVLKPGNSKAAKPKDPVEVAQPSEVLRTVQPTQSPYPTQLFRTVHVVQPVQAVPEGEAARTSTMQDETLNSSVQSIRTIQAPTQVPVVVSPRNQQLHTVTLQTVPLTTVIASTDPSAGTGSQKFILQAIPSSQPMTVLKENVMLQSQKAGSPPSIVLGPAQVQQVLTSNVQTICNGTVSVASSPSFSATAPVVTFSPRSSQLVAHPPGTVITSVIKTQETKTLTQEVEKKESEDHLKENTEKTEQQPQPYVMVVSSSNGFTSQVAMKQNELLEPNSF
# Sequence of ETV1 (P50549 whole entry): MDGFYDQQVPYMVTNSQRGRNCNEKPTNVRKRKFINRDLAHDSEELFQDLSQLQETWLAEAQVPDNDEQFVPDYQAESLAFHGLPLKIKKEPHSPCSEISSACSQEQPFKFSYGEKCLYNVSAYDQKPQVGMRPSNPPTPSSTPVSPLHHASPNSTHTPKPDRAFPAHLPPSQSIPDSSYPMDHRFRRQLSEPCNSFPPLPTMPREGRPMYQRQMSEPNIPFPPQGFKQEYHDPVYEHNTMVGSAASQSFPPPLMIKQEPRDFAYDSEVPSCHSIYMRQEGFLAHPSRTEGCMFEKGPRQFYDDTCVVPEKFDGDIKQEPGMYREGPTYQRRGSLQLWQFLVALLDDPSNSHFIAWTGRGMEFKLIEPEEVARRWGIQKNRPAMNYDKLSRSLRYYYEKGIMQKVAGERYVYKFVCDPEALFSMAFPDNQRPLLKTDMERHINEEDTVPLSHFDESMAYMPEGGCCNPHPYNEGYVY
# Sequence of SPIB (Q01892 whole entry): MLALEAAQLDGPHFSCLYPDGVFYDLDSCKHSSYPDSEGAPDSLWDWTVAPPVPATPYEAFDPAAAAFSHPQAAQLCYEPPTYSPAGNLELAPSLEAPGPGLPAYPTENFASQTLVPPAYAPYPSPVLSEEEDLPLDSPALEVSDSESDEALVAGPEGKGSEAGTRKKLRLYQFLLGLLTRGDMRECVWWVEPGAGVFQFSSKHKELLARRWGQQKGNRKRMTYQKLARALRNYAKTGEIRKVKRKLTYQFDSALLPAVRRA
# Sequence of HSF1 (Q00613 whole entry): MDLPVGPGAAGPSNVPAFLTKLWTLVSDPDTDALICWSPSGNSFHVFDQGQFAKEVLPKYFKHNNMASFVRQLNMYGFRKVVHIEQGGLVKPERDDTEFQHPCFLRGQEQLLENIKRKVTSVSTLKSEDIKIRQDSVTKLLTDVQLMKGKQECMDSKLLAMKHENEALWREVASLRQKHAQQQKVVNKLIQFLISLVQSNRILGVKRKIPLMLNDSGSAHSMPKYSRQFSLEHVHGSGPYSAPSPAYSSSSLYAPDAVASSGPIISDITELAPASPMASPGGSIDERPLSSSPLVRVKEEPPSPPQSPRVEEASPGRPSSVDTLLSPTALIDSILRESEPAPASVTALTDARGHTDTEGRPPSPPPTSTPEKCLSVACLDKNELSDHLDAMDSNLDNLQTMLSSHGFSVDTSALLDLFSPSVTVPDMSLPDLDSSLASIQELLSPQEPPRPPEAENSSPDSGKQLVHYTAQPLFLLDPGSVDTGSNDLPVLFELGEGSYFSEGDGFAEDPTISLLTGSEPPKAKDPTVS
# Sequence of ETV5 (P41161 whole entry): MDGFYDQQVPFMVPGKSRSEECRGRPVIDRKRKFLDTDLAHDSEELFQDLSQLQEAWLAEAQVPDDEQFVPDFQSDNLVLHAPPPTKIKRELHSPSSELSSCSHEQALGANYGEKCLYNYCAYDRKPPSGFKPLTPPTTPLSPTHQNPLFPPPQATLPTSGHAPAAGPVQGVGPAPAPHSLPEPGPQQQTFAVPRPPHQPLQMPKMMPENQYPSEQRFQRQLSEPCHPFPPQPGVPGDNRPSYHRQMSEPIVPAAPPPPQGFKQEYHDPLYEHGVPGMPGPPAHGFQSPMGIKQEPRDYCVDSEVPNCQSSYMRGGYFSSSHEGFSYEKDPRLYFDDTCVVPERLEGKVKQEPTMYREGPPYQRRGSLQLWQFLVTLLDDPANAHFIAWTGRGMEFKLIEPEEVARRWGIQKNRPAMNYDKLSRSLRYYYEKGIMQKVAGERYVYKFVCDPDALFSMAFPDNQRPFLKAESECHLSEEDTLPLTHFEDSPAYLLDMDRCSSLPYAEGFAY
# Sequence of ELF4 (Q99607 whole entry): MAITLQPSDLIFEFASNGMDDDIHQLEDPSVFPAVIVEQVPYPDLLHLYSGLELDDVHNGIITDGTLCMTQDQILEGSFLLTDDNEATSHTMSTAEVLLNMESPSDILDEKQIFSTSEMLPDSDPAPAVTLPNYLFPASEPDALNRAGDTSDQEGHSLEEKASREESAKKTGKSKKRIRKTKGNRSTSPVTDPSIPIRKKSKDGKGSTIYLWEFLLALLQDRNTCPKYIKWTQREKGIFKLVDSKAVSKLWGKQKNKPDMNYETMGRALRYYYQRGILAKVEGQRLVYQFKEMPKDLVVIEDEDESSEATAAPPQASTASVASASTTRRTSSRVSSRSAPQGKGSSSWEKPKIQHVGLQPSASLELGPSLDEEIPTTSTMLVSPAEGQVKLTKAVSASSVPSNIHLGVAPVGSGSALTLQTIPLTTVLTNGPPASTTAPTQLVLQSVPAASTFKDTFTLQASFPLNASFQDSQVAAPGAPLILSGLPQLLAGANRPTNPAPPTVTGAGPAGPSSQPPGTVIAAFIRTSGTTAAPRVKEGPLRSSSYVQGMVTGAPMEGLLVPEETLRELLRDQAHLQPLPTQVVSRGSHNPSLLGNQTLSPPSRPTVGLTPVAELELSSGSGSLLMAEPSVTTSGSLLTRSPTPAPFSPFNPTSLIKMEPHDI
sequence,measurement,setting,value
TCTAGT,binding signal,FLI1,"1.05 fold enrichment (6-mer frequency, TF over GST control)"
same,binding signal,ELK1,"1.12 fold enrichment (6-mer frequency, TF over GST control)"
same,binding signal,GABPA,"1.17 fold enrichment (6-mer frequency, TF over GST control)"
same,binding signal,ERG,"1.1 fold enrichment (6-mer frequency, TF over GST control)"
same,binding signal,ELF1,"1.12 fold enrichment (6-mer frequency, TF over GST control)"
same,binding signal,EHF,"1.08 fold enrichment (6-mer frequency, TF over GST control)"
same,binding signal,SPI1,"1.03 fold enrichment (6-mer frequency, TF over GST control)"
same,binding signal,SPIB,"1.08 fold enrichment (6-mer frequency, TF over GST control)"
same,binding signal,ELK3,"1.05 fold enrichment (6-mer frequency, TF over GST control)"
same,binding signal,FEV,"1.03 fold enrichment (6-mer frequency, TF over GST control)"
same,binding signal,ETV5,"1.06 fold enrichment (6-mer frequency, TF over GST control)"
same,binding signal,HSF1,"2.32 fold enrichment (6-mer frequency, TF over GST control)"
same,binding signal,SPIC,"1.18 fold enrichment (6-mer frequency, TF over GST control)"
same,binding signal,ELF4,"1.09 fold enrichment (6-mer frequency, TF over GST control)"
same,binding signal,ELK4,"1.17 fold enrichment (6-mer frequency, TF over GST control)"
same,binding signal,ETV2,"1.04 fold enrichment (6-mer frequency, TF over GST control)"
same,binding signal,ELF3,"1.28 fold enrichment (6-mer frequency, TF over GST control)"
same,binding signal,CRX,"1.37 fold enrichment (6-mer frequency, TF over GST control)"
same,binding signal,ETV1,"1.01 fold enrichment (6-mer frequency, TF over GST control)"
